Results: ChEMBL document CHEMBL2218924, “A broad activity screen in support of a chemogenomic map for kinase signalling research and drug discovery” (Biochem J, 2013)

Key:
[1] = molecular target: T1, Serine/threonine-protein kinase TBK1 (Homo sapiens) (UniProt Q9UHD2); conditions: at 10 µM
T1 sequence (whole entry): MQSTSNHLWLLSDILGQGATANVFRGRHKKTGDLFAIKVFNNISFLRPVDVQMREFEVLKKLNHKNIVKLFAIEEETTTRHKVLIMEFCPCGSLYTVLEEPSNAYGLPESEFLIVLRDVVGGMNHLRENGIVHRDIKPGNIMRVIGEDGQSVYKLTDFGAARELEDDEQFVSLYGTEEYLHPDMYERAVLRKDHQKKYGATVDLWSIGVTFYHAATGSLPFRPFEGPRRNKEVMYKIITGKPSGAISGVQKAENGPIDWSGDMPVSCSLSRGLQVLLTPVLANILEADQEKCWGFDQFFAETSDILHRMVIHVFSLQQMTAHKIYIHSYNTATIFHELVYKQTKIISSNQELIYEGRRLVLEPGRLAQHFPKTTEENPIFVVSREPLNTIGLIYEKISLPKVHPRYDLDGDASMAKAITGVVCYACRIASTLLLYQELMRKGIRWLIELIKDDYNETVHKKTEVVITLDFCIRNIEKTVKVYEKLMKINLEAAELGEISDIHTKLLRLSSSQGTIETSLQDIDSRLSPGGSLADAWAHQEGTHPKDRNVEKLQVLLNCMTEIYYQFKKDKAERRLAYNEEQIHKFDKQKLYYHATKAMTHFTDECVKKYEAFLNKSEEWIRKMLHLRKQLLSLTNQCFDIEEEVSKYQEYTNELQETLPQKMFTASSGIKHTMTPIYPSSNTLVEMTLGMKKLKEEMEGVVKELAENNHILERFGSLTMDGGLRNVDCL

[2] = molecular target: T2, TGF-beta receptor type-1 (Homo sapiens) (UniProt P36897); conditions: at 1 µM
T2 sequence (whole entry): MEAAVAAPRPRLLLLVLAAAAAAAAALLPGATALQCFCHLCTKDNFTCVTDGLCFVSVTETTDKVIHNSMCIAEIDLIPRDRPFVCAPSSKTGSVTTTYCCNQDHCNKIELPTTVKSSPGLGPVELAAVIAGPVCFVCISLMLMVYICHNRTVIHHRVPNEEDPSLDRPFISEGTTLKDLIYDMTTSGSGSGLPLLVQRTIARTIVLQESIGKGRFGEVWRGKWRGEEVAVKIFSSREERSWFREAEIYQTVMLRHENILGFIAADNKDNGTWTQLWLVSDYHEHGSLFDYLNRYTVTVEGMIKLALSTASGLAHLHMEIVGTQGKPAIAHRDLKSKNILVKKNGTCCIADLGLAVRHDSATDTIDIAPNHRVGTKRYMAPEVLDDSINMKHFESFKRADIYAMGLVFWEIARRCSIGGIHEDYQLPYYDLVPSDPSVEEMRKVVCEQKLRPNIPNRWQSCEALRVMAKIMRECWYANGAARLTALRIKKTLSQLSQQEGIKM

[3] = molecular target: T2, TGF-beta receptor type-1 (Homo sapiens); conditions: at 10 µM
[4] = molecular target: Insulin-like growth factor 1 receptor (Homo sapiens) (UniProt P08069); conditions: at 1 µM
Insulin-like growth factor 1 receptor (Homo sapiens), sequence (P08069 31-736 limits assumed): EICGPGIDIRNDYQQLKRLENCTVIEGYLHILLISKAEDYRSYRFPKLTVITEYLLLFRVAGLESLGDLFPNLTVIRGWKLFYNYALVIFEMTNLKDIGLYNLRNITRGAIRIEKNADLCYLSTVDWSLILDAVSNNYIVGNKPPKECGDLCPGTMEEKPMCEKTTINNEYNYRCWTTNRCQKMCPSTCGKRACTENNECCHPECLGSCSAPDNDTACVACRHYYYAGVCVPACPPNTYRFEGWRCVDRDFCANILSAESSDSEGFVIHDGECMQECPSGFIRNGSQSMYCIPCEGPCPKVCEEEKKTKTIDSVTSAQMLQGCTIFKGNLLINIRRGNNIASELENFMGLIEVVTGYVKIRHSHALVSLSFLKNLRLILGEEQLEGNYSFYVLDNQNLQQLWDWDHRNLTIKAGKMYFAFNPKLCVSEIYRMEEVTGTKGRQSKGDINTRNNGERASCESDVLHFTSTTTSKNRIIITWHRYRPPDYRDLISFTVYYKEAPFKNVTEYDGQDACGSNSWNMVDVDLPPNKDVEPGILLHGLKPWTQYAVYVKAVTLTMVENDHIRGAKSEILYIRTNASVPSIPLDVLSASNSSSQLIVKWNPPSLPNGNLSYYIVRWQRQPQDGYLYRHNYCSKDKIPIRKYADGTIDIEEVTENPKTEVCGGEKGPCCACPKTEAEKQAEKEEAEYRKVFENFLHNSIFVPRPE
Insulin-like growth factor 1 receptor (Homo sapiens), sequence (P08069 741-1367 limits assumed): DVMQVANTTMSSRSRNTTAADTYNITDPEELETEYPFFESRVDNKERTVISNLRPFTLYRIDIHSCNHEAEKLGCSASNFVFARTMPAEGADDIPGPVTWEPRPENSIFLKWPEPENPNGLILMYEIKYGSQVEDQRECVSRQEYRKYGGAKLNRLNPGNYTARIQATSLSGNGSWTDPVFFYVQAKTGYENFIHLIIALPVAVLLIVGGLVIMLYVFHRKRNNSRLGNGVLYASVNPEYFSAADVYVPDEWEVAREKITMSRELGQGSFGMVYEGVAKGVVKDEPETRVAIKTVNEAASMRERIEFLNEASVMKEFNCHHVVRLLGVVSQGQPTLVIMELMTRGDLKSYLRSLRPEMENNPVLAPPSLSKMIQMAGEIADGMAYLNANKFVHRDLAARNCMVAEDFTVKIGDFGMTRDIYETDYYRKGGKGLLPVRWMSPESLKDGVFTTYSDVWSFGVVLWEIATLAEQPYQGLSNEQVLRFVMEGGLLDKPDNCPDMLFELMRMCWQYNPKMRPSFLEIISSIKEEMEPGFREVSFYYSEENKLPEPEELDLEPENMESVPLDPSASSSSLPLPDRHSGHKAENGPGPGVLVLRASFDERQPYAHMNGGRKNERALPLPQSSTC

[5] = molecular target: Insulin-like growth factor 1 receptor (Homo sapiens) (UniProt P08069); conditions: at 10 µM
[6] = molecular target: T3, Inhibitor of nuclear factor kappa-B kinase subunit alpha (Homo sapiens) (UniProt O15111); conditions: at 1 µM
T3 sequence (whole entry): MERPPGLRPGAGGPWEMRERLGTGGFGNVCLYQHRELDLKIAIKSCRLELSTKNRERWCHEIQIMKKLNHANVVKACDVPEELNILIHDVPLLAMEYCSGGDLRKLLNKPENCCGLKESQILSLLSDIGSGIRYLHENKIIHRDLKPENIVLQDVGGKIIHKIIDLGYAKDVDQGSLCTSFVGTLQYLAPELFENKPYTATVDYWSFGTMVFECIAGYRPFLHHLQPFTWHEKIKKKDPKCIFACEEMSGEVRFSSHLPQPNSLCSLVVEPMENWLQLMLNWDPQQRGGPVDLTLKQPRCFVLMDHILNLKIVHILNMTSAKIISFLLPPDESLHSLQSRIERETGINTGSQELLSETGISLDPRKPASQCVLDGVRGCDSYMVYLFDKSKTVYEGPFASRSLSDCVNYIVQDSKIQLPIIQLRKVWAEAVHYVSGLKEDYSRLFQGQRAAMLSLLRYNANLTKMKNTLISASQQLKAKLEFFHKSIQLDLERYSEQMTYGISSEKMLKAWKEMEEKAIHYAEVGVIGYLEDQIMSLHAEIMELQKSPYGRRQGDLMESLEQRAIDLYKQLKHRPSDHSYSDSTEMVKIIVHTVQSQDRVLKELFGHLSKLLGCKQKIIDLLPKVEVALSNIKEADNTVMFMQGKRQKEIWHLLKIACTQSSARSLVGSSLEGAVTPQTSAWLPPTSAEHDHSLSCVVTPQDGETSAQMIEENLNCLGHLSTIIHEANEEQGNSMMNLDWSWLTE

[7] = molecular target: T3, Inhibitor of nuclear factor kappa-B kinase subunit alpha (Homo sapiens); conditions: at 10 µM
[8] = molecular target: T4, Inhibitor of nuclear factor kappa-B kinase subunit beta (Homo sapiens) (UniProt O14920); conditions: at 10 µM
T4 sequence (whole entry): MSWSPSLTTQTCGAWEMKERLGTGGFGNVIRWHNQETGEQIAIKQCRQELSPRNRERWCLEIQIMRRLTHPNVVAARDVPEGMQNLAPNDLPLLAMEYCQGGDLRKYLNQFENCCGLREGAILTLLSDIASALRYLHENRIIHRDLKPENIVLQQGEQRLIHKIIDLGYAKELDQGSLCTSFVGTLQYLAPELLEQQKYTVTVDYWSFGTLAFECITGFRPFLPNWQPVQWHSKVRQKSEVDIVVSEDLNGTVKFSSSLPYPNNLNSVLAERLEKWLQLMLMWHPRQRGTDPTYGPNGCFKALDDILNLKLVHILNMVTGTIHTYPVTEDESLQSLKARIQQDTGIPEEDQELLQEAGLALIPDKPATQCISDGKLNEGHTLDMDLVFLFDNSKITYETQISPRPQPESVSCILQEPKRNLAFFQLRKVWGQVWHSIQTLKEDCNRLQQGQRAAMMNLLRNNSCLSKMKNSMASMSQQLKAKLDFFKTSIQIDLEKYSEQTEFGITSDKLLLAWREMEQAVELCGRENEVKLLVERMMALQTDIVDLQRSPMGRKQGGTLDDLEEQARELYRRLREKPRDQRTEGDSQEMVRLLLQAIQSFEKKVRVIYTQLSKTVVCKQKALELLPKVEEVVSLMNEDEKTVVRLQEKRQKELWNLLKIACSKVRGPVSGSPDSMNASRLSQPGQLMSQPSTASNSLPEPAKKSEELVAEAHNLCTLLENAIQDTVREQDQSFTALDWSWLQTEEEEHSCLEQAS

[9] = molecular target: Insulin receptor (Homo sapiens) (UniProt P06213); conditions: at 1 µM
Insulin receptor (Homo sapiens), sequence (P06213 28-758 limits assumed): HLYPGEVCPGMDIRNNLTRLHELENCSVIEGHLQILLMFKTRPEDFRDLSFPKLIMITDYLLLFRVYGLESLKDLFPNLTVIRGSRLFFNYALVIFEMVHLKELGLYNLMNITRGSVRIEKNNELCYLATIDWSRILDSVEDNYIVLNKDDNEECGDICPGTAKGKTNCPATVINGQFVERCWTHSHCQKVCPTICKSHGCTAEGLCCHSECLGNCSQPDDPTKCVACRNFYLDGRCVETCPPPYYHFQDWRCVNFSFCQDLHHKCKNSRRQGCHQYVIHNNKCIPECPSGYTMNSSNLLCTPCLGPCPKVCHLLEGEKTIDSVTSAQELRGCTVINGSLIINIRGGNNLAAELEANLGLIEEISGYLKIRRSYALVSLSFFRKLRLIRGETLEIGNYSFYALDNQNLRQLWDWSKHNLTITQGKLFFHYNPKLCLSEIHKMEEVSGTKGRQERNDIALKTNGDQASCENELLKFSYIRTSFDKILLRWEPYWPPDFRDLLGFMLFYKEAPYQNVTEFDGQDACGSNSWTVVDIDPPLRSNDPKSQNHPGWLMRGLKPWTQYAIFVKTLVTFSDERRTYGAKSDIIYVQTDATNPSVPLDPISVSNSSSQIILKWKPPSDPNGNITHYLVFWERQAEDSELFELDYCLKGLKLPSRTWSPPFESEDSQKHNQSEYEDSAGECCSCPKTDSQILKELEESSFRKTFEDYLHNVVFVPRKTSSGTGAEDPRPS
Insulin receptor (Homo sapiens), sequence (P06213 763-1382 limits assumed): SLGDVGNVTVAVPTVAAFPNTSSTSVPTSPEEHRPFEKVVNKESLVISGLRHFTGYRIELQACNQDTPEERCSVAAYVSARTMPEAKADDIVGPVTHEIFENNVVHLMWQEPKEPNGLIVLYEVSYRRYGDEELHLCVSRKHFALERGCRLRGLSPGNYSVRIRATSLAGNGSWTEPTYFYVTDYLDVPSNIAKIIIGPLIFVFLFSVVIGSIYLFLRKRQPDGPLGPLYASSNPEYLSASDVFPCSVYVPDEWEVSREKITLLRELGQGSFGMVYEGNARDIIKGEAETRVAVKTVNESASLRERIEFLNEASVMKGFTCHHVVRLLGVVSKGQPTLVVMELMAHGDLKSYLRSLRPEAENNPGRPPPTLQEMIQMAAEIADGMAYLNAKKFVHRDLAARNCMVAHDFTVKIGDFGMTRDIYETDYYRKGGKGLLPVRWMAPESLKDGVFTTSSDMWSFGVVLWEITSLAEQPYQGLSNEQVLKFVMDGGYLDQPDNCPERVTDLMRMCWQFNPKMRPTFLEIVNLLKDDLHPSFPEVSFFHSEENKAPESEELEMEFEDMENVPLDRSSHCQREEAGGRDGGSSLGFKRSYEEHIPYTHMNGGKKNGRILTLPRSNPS

**Q.** What does the source list for Nc1ncnc2c1c(-c1ccc(Oc3ccccc3)cc1)cn2C1CCCC1?
**A.** residual activity [1]: 54%; residual activity [2]: 76%; residual activity [3]: 72%; residual activity [4]: 100%; residual activity [5]: 58%; residual activity [6]: 104%; residual activity [7]: 103%; residual activity [8]: 91%; residual activity [9]: 96%
